This passage reports cell number and H1.0 immunofluorescence intensity results from the supplement of paper PMC7156485.

SMILES strings stand for the structures. Where a name gives a salt, the structure may show the parent alone. ± gives the standard deviation of the averaged measurements.

Holding throughout (details): concentration: 10 µM; 24 h
For assay [1], the system named is HCC1569. The experiment in a line: cell number relative to DMSO (% of DMSO); higher = more cells (less growth inhibition / toxicity). The method, boiled down: (§1)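 Cells were seeded at 800 per well in 384-well plates with RPMI containing 10% FBS; both HCC1569 and TDF lines were used. Compounds were added at 10 µM for 24 h at 37 °C, in triplicate, before fixation in 3.7% formaldehyde and staining with a rabbit anti-H1.0 antibody, an AlexaFluor 647 secondary and DAPI. H1.0 nuclear intensity or cell number is reported as percent of the plate control using the median of replicates, and HCC1569 values were smoothed for positional effects.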

Assay [2] deals with TDF. The assay is described as above. The method, boiled down: as §1
In assay [3] the test system is TDF. The experiment in a line: H1.0 immunofluorescence intensity relative to DMSO (% of DMSO); higher = stronger H1.0 induction, active = 120 or more. In outline: as §1
The test system of assay [4] is HCC1569. The experiment in a line: H1.0 immunofluorescence intensity relative to DMSO (% of DMSO); higher = stronger H1.0 induction, active = 140 or more. The method, boiled down: as §1
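Wherever H1.0 immunofluorescence intensity relative to DMSO is given: TDF is a line of transformed human dermal fibroblasts of mesenchymal origin.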
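Wherever cell number relative to DMSO is given: TDF denotes transformed human dermal fibroblasts of mesenchymal origin.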

With `O=C1NC(=O)C(c2ccccc2)(c2ccccc2)N1` [Phenytoin], the cell number came to 104 in the assay on HCC1569 [1] and 98.5 in the assay on TDF [2]. Besides, the H1.0 immunofluorescence intensity was 95.8 (inactive) in the assay on TDF [3] and 110 (inactive) with HCC1569 [4].
The corresponding values for `CC(=O)c1ccc(N2CCOCC2)cc1O` [DNA-PK Inhibitor III] are 99.1, 93.9, 93.9 (inactive) and 118 (inactive).
Turning to `C[C@@H]1CCN(C(=O)CC#N)C[C@@H]1N(C)c1ncnc2[nH]ccc12`, the cell number was found to be 103 in the assay on HCC1569 [1] and 109 in the assay on TDF [2]. The H1.0 immunofluorescence intensity with TDF [3] is 79 (inactive); in the assay on HCC1569 [4], 96.3 (inactive).
With `N#CC(=Cc1ccc(O)c(O)c1)C(=O)NCc1ccccc1`, the cell number in the assay with HCC1569 [1] was 95.2; in the assay on TDF [2], 96. For the same compound, the figures for the H1.0 immunofluorescence intensity in the assay with TDF [3] and in the assay with HCC1569 [4] were 91.1 (inactive) and 121 (inactive), respectively.
The corresponding values for `CC(C)(C)C(=O)OCOC(=O)[C@@H]1N2C(=O)[C@@H](/N=C/N3CCCCCC3)[C@H]2SC1(C)C` are 84.7, 93.4, 89 (inactive) and 115 (inactive).
As to `NC(C(=O)O)C(O)C(=O)O` (racemic) [DL-threo-beta-hydroxyaspartic acid], the cell number in the assay with HCC1569 [1] turned out to be 101; with TDF [2], 110. The H1.0 immunofluorescence intensity in the assay with TDF [3] is 96.7 (inactive); in the assay on HCC1569 [4] it was 95.9 (inactive).
For `CN(C)c1cc2c(Nc3ccc4c(cnn4Cc4ccccc4)c3)ncnc2cn1`, the figures for the cell number with HCC1569 [1] and in the assay on TDF [2] were 82.9 and 90.4, respectively. For the same compound, the H1.0 immunofluorescence intensity in the assay with TDF [3] was 113 (inactive); with HCC1569 [4], 118 (inactive).
The corresponding values for `O=C(Nc1cc(Cl)cc2c1[nH]c1cnccc12)c1cccnc1` [IKK Inhibitor X] are 98.7, 91.8, 101 (inactive) and 106 (inactive).
Regarding `CCN(CC)CCNC(=O)c1cc(Cl)c(N)cc1OC.Cl` [Metoclopramide hydrochloride], the cell number came to 107 in the assay on HCC1569 [1] and 106 with TDF [2]. Moreover, the H1.0 immunofluorescence intensity in the assay with TDF [3] is 94.3 (inactive); in the assay with HCC1569 [4], 87.4 (inactive).
The corresponding values for `CNCCCC12CCC(c3ccccc31)c1ccccc12.Cl` [Maprotiline.HCl] are 100, 90.4, 94.5 (inactive) and 119 (inactive).
For `COc1cc2ncnc(Nc3ccc(O)c(Br)c3)c2cc1OC` [JAK3 Inhibitor II] the same measures were 88.7, 115, 83.8 (inactive) and 127 (inactive).
Consider `CCCCCCCC/C=C\CCCCCCCC(=O)NCc1ccc(O)c(OC)c1` [(9Z)-N-(4-hydroxy-3-methoxybenzyl)-9-octadecenamide], for which the cell number came to 40.4 in the assay on HCC1569 [1] and 91.5 in the assay with TDF [2]. The H1.0 immunofluorescence intensity with TDF [3] is 95.2 (inactive); in the assay with HCC1569 [4] it was 171 (active).
For the compound `C=Cc1c(C)c2cc3[nH]c(cc4nc(cc5nc(cc1[nH]2)C(C)=C5CCC(=O)O)C(CCC(=O)O)=C4C)c(C)c3C=C` [Protoporphyrin IX disodium], the cell number in the assay on HCC1569 [1] came to 103; in the assay on TDF [2], 86.7. Besides, the H1.0 immunofluorescence intensity in the assay on TDF [3] and with HCC1569 [4] was 100 (inactive) throughout.
Consider `CCCCCCCCCCCC(=O)O` [Dodecanoic acid], for which the values for the cell number with HCC1569 [1] and with TDF [2] were 100 and 102, respectively. Also, the H1.0 immunofluorescence intensity is 103 (inactive) in the assay with TDF [3] and 101 (inactive) with HCC1569 [4].
With `COc1cc(CCC(C)=O)ccc1O` [Vannilylacetone], the cell number with HCC1569 [1] was 105; in the assay with TDF [2], 90.8. For the same compound, the H1.0 immunofluorescence intensity with TDF [3] is 95.6 (inactive); in the assay with HCC1569 [4] it was 93.5 (inactive).
For the compound `CC(C=CC1=C(C)CCCC1(C)C)=CC=CC(C)=CC(=O)O` [13-cis Retinoic acid], the cell number in the assay with HCC1569 [1] was 98.1 ± 4.4; in the assay on TDF [2] it was 104 ± 2.9. Also, the H1.0 immunofluorescence intensity with TDF [3] is 92.9 (inactive); in the assay on HCC1569 [4] it was 111 (inactive).
Take `OC[C@@H](O)[C@H]1NC[C@@H](O)[C@H]1O` [1,4-Dideoxy-1,4-imino-D-mannitol hydrochloride]: the cell number with HCC1569 [1] worked out at 99.9; in the assay with TDF [2], 104. Also, the values for the H1.0 immunofluorescence intensity with TDF [3] and in the assay on HCC1569 [4] were 87.9 (inactive) and 90.9 (inactive), respectively.
The corresponding values for `O=C(NCCCN1CCOCC1)c1cnn2c(-c3ccccc3)cc(-c3ccccc3)nc12` are 95.3, 84.3, 97.2 (inactive) and 119 (inactive).
The corresponding values for `CCCCCCCCC1OC1CCCCCCCC(=O)O` (configuration not stated) [Epoxy-oleic acid] are 97.7, 99.9, 96.8 (inactive) and 99.1 (inactive).
As for `COC(=O)c1ccc2c(c1)nc(NC(=O)c1ccccc1)n2CCCc1ccccc1`, the cell number with HCC1569 [1] amounted to 80.4; with TDF [2] it was 65.7. Also, the H1.0 immunofluorescence intensity is 94.6 (inactive) in the assay with TDF [3] and 88.3 (inactive) in the assay with HCC1569 [4].
Consider `Cc1ccc(-c2cc(C(F)(F)F)nn2-c2ccc(S(N)(=O)=O)cc2)cc1` [Celecoxib], for which the cell number came to 97.7 in the assay on HCC1569 [1] and 103 in the assay with TDF [2]. The H1.0 immunofluorescence intensity with TDF [3] is 99.1 (inactive); in the assay with HCC1569 [4] it was 106 (inactive).
For `CCC12CCCN3CCc4c(n(c5ccccc45)C(=O)C1)C32` (single isomer, unassigned; (-)) [(-)-Eburnamonine] the same measures were 83.7, 58.5, 118 (inactive) and 113 (inactive).
In the case of `COc1ccccc1N1CCN(CCN2C(=O)CC3(CCCC3)CC2=O)CC1.Cl.Cl` [BMY 7378 dihydrochloride], the results for the cell number with HCC1569 [1] and in the assay on TDF [2] were 98.3 and 98.9, respectively. In addition, the H1.0 immunofluorescence intensity was 90.3 (inactive) in the assay with TDF [3] and 89.9 (inactive) in the assay with HCC1569 [4].
